Laboratory results reported in PubChem BioAssay (NCI).
This is part of a sample that, as a whole, favours compounds with a hit. Of some 83,000 tested, about 20% had one in any assay.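 Note: values are percent growth. 100 is the growth of untreated cells, values between 100 and 0 indicate rising inhibition; between -100 and 0 indicates cell death.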 A number with no mark means an inactive call. Calls of active or inactive are those of the source. Rule for the calls: active = growth percent below 10; inactive = the rest.

Assays:
Test in all cases: NCI-60 one-dose screen, 48 h (100 = growth as untreated, 0 = no growth, -100 = all killed)
Details in all cases: 10 µM unless noted
SR leukemia = tested on: SR leukemia
RPMI-8226 leukemia = tested on: RPMI-8226 leukemia
OVCAR-8 ovarian = tested on: OVCAR-8 ovarian
OVCAR-5 ovarian = tested on: OVCAR-5 ovarian
OVCAR-4 ovarian = tested on: OVCAR-4 ovarian
SK-OV-3 ovarian = tested on: SK-OV-3 ovarian
IGROV1 ovarian = tested on: IGROV1 ovarian
OVCAR-3 ovarian = tested on: OVCAR-3 ovarian
HS 578T breast = tested on: HS 578T breast
NCI/ADR-RES ovarian = tested on: NCI/ADR-RES ovarian
T-47D breast = tested on: T-47D breast
BT-549 breast = tested on: BT-549 breast
MDA-MB-435 melanoma = tested on: MDA-MB-435 melanoma
SW-620 colon = tested on: SW-620 colon
MCF7 breast = tested on: MCF7 breast
HCT-116 colon = tested on: HCT-116 colon
HCC-2998 colon = tested on: HCC-2998 colon
KM12 colon = tested on: KM12 colon

| Structure (SMILES) | growth (SR leukemia) | growth (RPMI-8226 leukemia) | growth (OVCAR-8 ovarian) | growth (OVCAR-5 ovarian) | growth (OVCAR-4 ovarian) | growth (SK-OV-3 ovarian) | growth (IGROV1 ovarian) | growth (OVCAR-3 ovarian) | growth (HS 578T breast) | growth (NCI/ADR-RES ovarian) | growth (T-47D breast) | growth (BT-549 breast) | growth (MDA-MB-435 melanoma) | growth (SW-620 colon) | growth (MCF7 breast) | growth (HCT-116 colon) | growth (HCC-2998 colon) | growth (KM12 colon) |
| --- | --- | --- | --- | --- | --- | --- | --- | --- | --- | --- | --- | --- | --- | --- | --- | --- | --- | --- |
| O=C(Cc1ccc(NC(=O)c2cccc(Cl)c2)cc1)NCc1ccccc1 | 11.3% | 65.8% | 67.1% | 73.2% | 82.8% | 57.6% | 49.4% | 16.7% | 32.9% | 50.5% | 54.2% | 61% | -30.1% (active) | 25.3% | 22.1% | 25.3% | 73.3% | 24.8% |
| Cc1ccc(CNc2ccc3nc(CCC(C)C)[nH]c3c2)cc1 | 85.9% | 87.4% | 89.9% | 101% | 85.1% | 100% | 77.4% | 88.9% | 96.3% | 89.6% | 84.4% | 93.4% | 97.2% | 91.9% | 89.2% | 80.4% | 111% | 96.2% |
| CC1=C(CCC(C)NCc2ccc(OCCCN3CCCCC3)cc2)C(C)(C)CCC1 (stereo unspecified) | -43.4% (active) | -39.6% (active) | -45.4% (active) | -49.8% (active) | -4.46% (active) | -74.1% (active) | -36.6% (active) | -70.4% (active) | -52.9% (active) | -40.5% (active) | -64.8% (active) | -63.9% (active) | -93.8% (active) | -80.3% (active) | -58.4% (active) | -85.3% (active) | -84.3% (active) | -80% (active) |
| CCOC(=O)C(=Cc1ccc(-c2ccccc2)cc1)C(=O)OCC | 4.01% (active) | -3.52% (active) | 19.7% | 71% | 75.5% | 95.6% | 50.5% | 52.8% | 39.7% | 19.6% | 27.8% | 30.7% | 38.3% | 10.8% | 16.9% | -10.1% (active) | 76.2% | 36.6% |
| O=C(O)COc1ccc(Cl)c(Cl)c1 | 93.7% | 101% | 105% | 106% | 113% | 105% | 107% | 123% | 123% | 106% | 95.7% | 120% | 104% | 109% | 108% | 109% | 106% | 110% |
| COc1cc(/C=C/C(=O)c2ccc(-n3cc(CN4CCN(c5cc6c(cc5F)c(=O)c(C(=O)O)cn6C5CC5)CC4)nn3)cc2)ccc1O | 14.1% | -14.6% (active) | 42.7% | 84.7% | 62.9% | 72.3% | 51.8% | 57.3% | 73.7% | 94.2% | 75.3% | 90.4% | 74% | 85.4% | 37.6% | -53.4% (active) | 59.3% | 29.9% |
| COC(=O)CCC/C=C\C[C@H]1C=CC(=O)/C1=C/C[C@@H](O)C/C=C\CC(F)(F)F | 4% (active) | -11.8% (active) | 8.95% (active) | 39% | 34% | 77.4% | 12.1% | -3.96% (active) | 41.9% | 14% | 2.7% (active) | -18.3% (active) | 4.2% (active) | -36% (active) | 4.67% (active) | -61.4% (active) | -68.7% (active) | -31.7% (active) |
| CC1(C)CC[C@]23CC[C@]4(C)[C@H](CC[C@@H]5[C@@]6(C)C/C(=C/c7ccncc7)C(=O)C(C)(C)[C@@H]6CC[C@]54C)[C@H]2[C@H]1OC3 | 56.5% | 50% | 75.1% | 89.8% | 92.2% | 94.7% | 80.5% | 84.4% | 84.9% | 97.8% | 41.5% | 99.3% | 66.6% | 61.3% | 55.3% | 50% | 93% | 68.4% |
| C/C=C(/C)n1cnc2c(Nc3ccccn3)nc(Cl)nc21 | 105% | 98.2% | 100% | 98.4% | 105% | 111% | 103% | 111% | 97.8% | 108% | 93.6% | 103% | 107% | 103% | 99.9% | 104% | 103% | 109% |
| O=C1Nc2ccccc2/C1=C/c1cccn1C(=O)c1ccc(Cl)s1 | 27.8% | 52.5% | 75.3% | 66.5% | 15.3% | 72% | 38.6% | 38.8% | 70.8% | 74.3% | -31.3% (active) | 65% | 89.8% | 56.4% | 12.3% | 34.6% | 54.4% | 4.36% (active) |
| CCOC(=O)C1=C(C)C(Cl)=N/C1=C\c1[nH]c(Cl)c(C)c1C(=O)OCC | 86.3% | 65.1% | 99.1% | 124% | 95.4% | 81.8% | 112% | 116% | 103% | 104% | 94.9% | 91.2% | 103% | 106% | 90.3% | 84.5% | 130% | 100% |
| CC(=O)/C(=C/c1ccc([N+](=O)[O-])cc1)C(=O)c1ccccc1 | -0.146% (active) | 8.32% (active) | 94.4% | 112% | 93.7% | 101% | 82.9% | 96.5% | 92.3% | 83.7% | 67.6% | 89.8% | 77.3% | 65.4% | 29.2% | 35.7% | 95.2% | 58.9% |
| O=c1cc(-c2ccccc2)[nH]c2ncc(-c3ccc(F)cc3)n12 | 16.1% | 74.5% | 89.4% | 94.5% | 93.9% | 82.1% | 67% | 54% | 68% | 45.3% | 74.3% | 64.1% | -12% (active) | 40.3% | 57.8% | 51.3% | 75.6% | 44.4% |
| CC(=O)O[C@H]1C[C@@H]2C(C)(C)C(=O)CC[C@@]2(C)c2ccc(C(C)C)cc21 | 105% | 108% | 101% | 119% | 104% | 109% | 101% | 102% | 102% | 108% | 102% | 101% | 100% | 104% | 107% | 105% | 107% | 97.7% |
| O=C1/C=C/[C@@H](O)[C@@H]2C[C@@H](O)C[C@H]2/C=C/CCC[C@@H](O)CCO1 | 101% | 126% | 66.6% | 113% | 85.4% | 90.3% | 108% | 106% | 41.9% | 89.2% | 116% | 109% | 87.9% | 106% | 95.1% | 111% | 100% | 77.1% |
| COc1cc(OC)c(/C=C/C(=O)c2c(O)cc(OC)c(C3CCN(C)CC3)c2OC)c(OC)c1 | -22.2% (active) | -45.3% (active) | 1.17% (active) | -29.8% (active) | 19.3% | -79.7% (active) | 29.1% | -51.1% (active) | -46.2% (active) | -19.3% (active) | -74.5% (active) | -6.55% (active) | -87.9% (active) | -83.8% (active) | -86.1% (active) | -100% (active) | -94.5% (active) | -62% (active) |
| COc1ccc(C(=O)N2c3ccccc3Sc3ccccc32)c(C(F)(F)F)c1 | 16.3% | 14.2% | 14.9% | 44.6% | 47.1% | 34.4% | 37.9% | -1.95% (active) | 24.3% | 2.91% (active) | 52.3% | 10.7% | -25% (active) | 24.7% | 17% | 6.57% (active) | 26% | 18% |
